Where “and” joins values, the source holds several entries; their conditions need not be identical. Equal values may be shown once. Records with an inconclusive call do not appear. More than one record can exist for a structure, and the calls need not agree. Calls of active or inactive are those of the source. Unless noted, calls follow the shape of the dose curve; as a rule, active = well fitted curve in the direction sought with a large enough effect in the repeat runs; inconclusive = weak or mixed curves; inactive = no such curve, though single readings can be large; an effect the other way counts as inactive or inconclusive.

Assay [1] is described as follows: qHTS assay to identify small molecule agonists of the NFkB signaling pathway (AID 1159509; active = well fitted curve in the direction sought with a large enough effect in the signal ratio in the repeat runs, not every such curve was filed as active; the % refers to the signal ratio; also: series mostly up to about 61 µM). The method in brief: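 After overnight attachment, reporter cells received test compounds, DMSO or positive controls and were incubated 5 hr at 37 C. FRET substrate was then added for 1.5 hr at room temperature before dual-emission fluorescence reading.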
A general note: In qHTS, concentration-response curves come from the screen itself.

The nature of assay [2]: qHTS assay to identify small molecule agonists of the NFkB signaling pathway - cell viability counter screen (AID 1159515; calls by dose curve; also: series mostly up to about 61 µM; nearly all actives have a fitted effect of over 55% in size). In a few lines: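 Viability in NFkB-bla ME-180 cells was measured by CellTiter-Glo luminescence, 30 min room temperature, in wells already treated 5 hr with compounds and read for reporter FRET.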
Assay [3] is described as follows: qHTS assay to identify small molecule agonists of the endoplasmic reticulum stress response signaling pathway (AID 1159516; active = well fitted activation curve with a large enough effect in the signal ratio in the repeat runs, not every such curve was filed as active; the % refers to the signal ratio). The method in brief:
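ER stress element reporter (bla) in HeLa. 1,500 cells/well, overnight attachment; 5 hr compound; 2 hr RT substrate; dual-emission fluorescence.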

A short description of assay [4]: qHTS assay to identify small molecule agonists of the endoplasmic reticulum stress response signaling pathway - cell viability counter screen (AID 1159517; calls by dose curve;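 also: HeLa cells carrying an ER stress response element beta-lactamase reporter; series mostly up to about 61 µM; nearly all actives have a fitted effect of over 50% in size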). In a few lines:
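Cells, HeLa ESRE-bla; density, 1,500/well; dosing, 5 hr at 37 C, 5% CO2; readout, CellTiter-Glo luminescence after 30 min RT.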

The nature of assay [5]: qHTS assay to identify small molecule antagonists of the retinoid-related orphan receptor gamma (ROR-gamma) signaling pathway - cell viability counter screen (AID 1159520). Also: nearly all actives have a fitted effect of over 50% in size. In a few lines: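 Cytotoxicity was read from cellular ATP (CellTiter-Glo luminescence) after 16 hr at 37 C with 1 uM doxycycline induction. The inducer was added 2 hr after compound transfer to Tet-on ROR gamma CHO cells.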

The target in assay [6] is Nuclear receptor ROR-gamma (Homo sapiens) (UniProt P51449). Kind of assay: qHTS assay to identify small molecule antagonists of the retinoid-related orphan receptor gamma (ROR-gamma) signaling pathway (AID 1159521;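 also: CHO cells with doxycycline inducible ROR-gamma driving an RORE luciferase reporter; top concentration of the series differs between compounds; nearly all actives have a fitted effect of over 50% in size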). In a few lines:
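Readout: ONE-Glo luciferase luminescence, 30 min at room temperature. System: Tet-on RORγ CHO, RORE-LUC. Sequence: compound 2 h, doxycycline 1 uM final, 16 h at 37 C.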

Assay [7] is described as follows: qHTS assay to identify small molecule agonists of the AP-1 signaling pathway - cell viability counter screen (AID 1159525; calls by dose curve; also: nearly all actives have a fitted effect of over 55% in size). The method in brief:
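Luminescent ATP readout (Cell Titer Glo, 30 min RT), normalised to DMSO and tetra n-octyl ammonium bromide controls. Cells were ME-180 AP-1-bla in 0.5% dialyzed FBS Opti-MEM, with a 5 h, 37 °C compound exposure.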

Assay [8] in a line: qHTS assay to identify small molecule agonists of the AP-1 signaling pathway (AID 1159526; calls by dose curve).
Assay [9] can be described thus: qHTS assay to identify small molecule agonists of the RXR signaling pathway - cell viability counter screen (AID 1159529). Also: nearly all actives have a fitted effect of over 50% in size. Also: potency is read from the fitted curve at half-maximal effect. The method in brief: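 Tox21 10K compounds were tested for cytotoxicity against GeneBLAzer RXR-alpha HEK 293T cells grown in 2% charcoal-stripped FBS. Exposure lasted 16 hr at 37 C, 5% CO2; viability read by CellTiter-Glo luminescence.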
Assay [10] can be described thus: qHTS assay to identify small molecule antagonists of the retinoid acid receptor (RAR) signaling pathway - cell viability counter screen (AID 1159551). Also: nearly all actives have a fitted effect of over 35% in size. In a few lines:
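Following overnight attachment, C3RL4 reporter cells received DMSO-dissolved compounds and then retinol (1 uM final). Six hours later at 37 C, ATP content was measured by CellTiter-Glo luminescence.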

Assay [11] can be described thus: qHTS assay to identify small molecule antagonists of the retinoic acid receptor (RAR) signaling pathway (AID 1159552; also: nearly all actives have a fitted effect of over 50% in size). In a few lines: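 Overnight-plated C3RL4 reporter cells get compound, then retinol to 1 uM final; plates sit 6 hr at 37 C, 5% CO2. A luciferase reagent is added and light output recorded after 30 min at room temperature.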
Assay [12] is described as follows: qHTS assay to identify small molecule agonists of the retinoic acid receptor (RAR) signaling pathway (AID 1159553). Also: potency is read from the fitted curve at half-maximal effect. In a few lines: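 Cell line C3RL4, RARE luciferase reporter. Treatment: compounds in DMSO, 6 hr, 37 C, 5% CO2, after overnight plating. Detection: luminescence, 30 min RT after reagent.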
Assay [13] in a line: qHTS assay to identify small molecule antagonists of the estrogen related receptor (ERR) signaling pathway from Tox21 library - cell viability counter screen (AID 1224834). Also: nearly all actives have a fitted effect of over 30% in size. In a few lines:
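Viability readout (CellTiter-Fluor fluorescence, 30 min at 37 C) multiplexed with the ERR assay; cells treated 17.5 h at 37 C with compounds delivered in DMSO.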

Assay [14] can be described thus: qHTS assay to identify small molecule antagonists of the estrogen related receptor (ERR) signaling pathway - cell viability counter screen (AID 1224818).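 Also: series mostly up to about 46 µM; viability measured after 17.5 h of compound exposure.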 In a few lines:
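Here, ERR cells are plated at 2,000 cells per well, allowed 6 h to attach, and treated with compounds in DMSO for 17.5 h at 37 C. CellTiter-Fluor is then added and fluorescence read after 30 min.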

A short description of assay [15]: qHTS assay to identify small molecule antagonists of the estrogen related receptor (ERR) signaling pathway (AID 1224819). The method in brief: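 LOPAC library screened for antagonism as reduced One-Glo luminescence in ERR reporter cells (2,000/well). Compounds were added after 6 h pre-incubation and left 18 h at 37C; reading followed a 30 min room-temperature reagent step.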

Assay [16] is described as follows: qHTS assay to identify small molecule agonists of the estrogen related receptor (ERR) signaling pathway (AID 1224820). In a few lines: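 Quantitative HTS of the LOPAC library used NTP ERR reporter cells treated 18 h at 37 C. Signal is luminescence after One-Glo addition and a 30 min room-temperature incubation.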
Assay [17] relates to estrogen-related receptor alpha (ERRalpha) with PGC-1alpha coactivator, human. Kind of assay: qHTS assay to identify small molecule antagonists of the estrogen related receptor signaling pathway with the pleiotropic PPARgamma coactivator (PGC) (AID 1224821; calls by dose curve). In a few lines: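 Quantitative HTS for antagonism: PGC/ERR cells received compounds after 6 h attachment and were incubated 18 h at 37 C, with luminescence (One-Glo) as the endpoint.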

Assay [18] can be described thus: qHTS assay to identify small molecule antagonists of the estrogen related receptor signaling pathway with the pleiotropic PPARgamma coactivator (PGC) cell viability counter screen (AID 1224822;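 also: series mostly up to about 46 µM; viability read after 17.5 h compound exposure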). The method in brief:
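qHTS format, DMSO compound stocks pin-transferred onto PGC/ERR cells 6 h after plating; 17.5 h exposure at 37 C, then CellTiter-Fluor fluorescence.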

Assay [19] can be described thus: qHTS assay to identify small molecule agonists of the estrogen related receptor signaling pathway with the pleiotropic PPARgamma coactivator (PGC) (AID 1224823). The method in brief: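 Cell-based luciferase assay in the NTP-supplied PGC/ERR line, 2,000 cells/well; 18 h compound exposure at 37 C, luminescence after One-Glo.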

Take `CCCCC(CC)COCC1CO1` (stereo not given): the result in assay [1] and in assay [8] was inactive. Besides, the Potency entry in assay [2], in assay [3], in assay [4], in assay [5], in assay [6] and in assay [7] was “inactive” in each case. Also, the Potency entry in assay [9], in assay [10], in assay [11], in assay [12] and in assay [13] was “inactive” throughout.

For `Cc1c(OCC(F)(F)F)ccnc1CS(=O)c1nc2ccccc2[nH]1` (stereo not given), the outcome in [1], in [8], in assay [16] and in assay [19] was inactive. The Potency result in [2], in assay [3], in [4], in [5], in [6] and in assay [7] was “inactive” throughout. Besides, the Potency result in assay [10], in assay [11], in [14], in assay [15], in [17] and in [18] was “inactive” in each case. Moreover, the Potency in [12] is 34.4 µM (active) and 26.6 µM (active).

Turning to `COc1ccc(OC)c(C(O)CNC(=O)CN)c1` (stereo not given), the compound was called inactive in assay [1] and in [8]. Also, the Potency result in assay [2], in assay [3], in [4], in assay [5], in [6] and in assay [7] was “inactive” throughout. For the same compound, the Potency entry in [10], in assay [11], in [12] and in assay [13] was “inactive” in each case.

Take `O=P(O)(O)O`: the compound was called inactive in assay [1] and in assay [8]. Further, the Potency entry in assay [2], in assay [3], in assay [4], in assay [5], in [6] and in [7] was “inactive” each time. The Potency result in assay [9], in assay [10], in [11], in [12] and in assay [13] was “inactive” throughout.

In the case of `OC[C@H]1O[C@@H]2O[C@H]3[C@H](O)[C@@H](O)[C@@H](O[C@H]4[C@H](O)[C@@H](O)[C@@H](O[C@H]5[C@H](O)[C@@H](O)[C@@H](O[C@H]6[C@H](O)[C@@H](O)[C@@H](O[C@H]7[C@H](O)[C@@H](O)[C@@H](O[C@H]8[C@H](O)[C@@H](O)[C@@H](O[C@H]1[C@H](O)[C@H]2O)O[C@@H]8CO)O[C@@H]7CO)O[C@@H]6CO)O[C@@H]5CO)O[C@@H]4CO)O[C@@H]3CO`, the outcome in assay [1] and in [8] was inactive. In addition, the Potency result in assay [2], in assay [3], in assay [4], in [5], in [6] and in [7] was “inactive” each time. In addition, the Potency entry in [10], in [11], in [12] and in [13] was “inactive” throughout. For the same compound, in assay [9], the Potency is 21.9 µM (active) and inactive.

In the case of `CC(C)OB(OC(C)C)OC(C)C`, the outcome in assay [1] and in [8] was inactive. For the same compound, the Potency result in assay [2], in assay [3], in [4], in assay [5], in assay [6] and in assay [7] was “inactive” each time. The Potency entry in assay [9], in [10] and in [13] was “inactive” each time.

As to `CN1C(C(=O)Nc2ccccn2)=C(O)c2ccccc2S1(=O)=O`, the result in assay [1] and in [8] was inactive. In addition, the Potency result in assay [2], in [3], in assay [4], in assay [5], in [6] and in assay [7] was “inactive” throughout. The Potency result in [10], in assay [11], in assay [12], in assay [14], in assay [18] and in [13] was “inactive” throughout.

`COC(C)COC(C)COC(C)CO` (stereo not given): the outcome in [1] and in [8] was inactive. Also, the Potency entry in [2], in [3], in [4], in [5], in assay [6] and in assay [7] was “inactive” each time. The Potency result in [10] is “inactive”.

As for `CC(C(=O)O)c1cccc(C(=O)c2ccccc2)c1` (stereo not given), the compound was called inactive in [1], in assay [8], in assay [16] and in assay [19]. In addition, the Potency entry in [2], in [3], in [4], in assay [5], in assay [6] and in assay [7] was “inactive” throughout. In addition, the Potency result in [9], in assay [10], in assay [11], in [12], in assay [14] and in assay [15] was “inactive” each time. In addition, the Potency result in assay [17] and in assay [18] was “inactive” in each case.

The record behind these values is PubChem BioAssay (Tox21).
